Hits are enriched below; roughly 3.5% of the tested compounds scored in any of these assays.
TEAD-YAP block – TEAD-YAP interaction inhibition. inhibition, % at 9.12 µM. HEK-TIYL cells, TEAD-Gal4/YAP UAS-luciferase luminescence. 1.4% of 640,000 active; in the data active means inhibition above about 32%
GPR151 ag – activators of human GPR151; activation, % at 11.2 µM; 1% of 650,000 active; PathHunter beta-arrestin GPR151 cells, luminescence; in the data active means activation above about 4.9%
FBW7 activator – human FBW7 E3 ligase activation, primary screen; 0.13% of 650,000 active; Q969H0; normalized activity (activation), % at 26.1 µM; AlphaScreen FBW7–phospho-cyclin E peptide binding, activator screen; AID 1259310; in the data active means normalized activity above about 1.9%;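 further: purified mutant Fbw7 with reduced substrate affinity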
MITF inh – blocks human microphthalmia-associated transcription factor; O75030; AlphaScreen MITF homodimerization, bead proximity signal; inhibition, % at 2.6 µM; 0.91% of 650,000 active; in the data active means inhibition above about 50%
Target sequence (O75030 whole entry, looked up): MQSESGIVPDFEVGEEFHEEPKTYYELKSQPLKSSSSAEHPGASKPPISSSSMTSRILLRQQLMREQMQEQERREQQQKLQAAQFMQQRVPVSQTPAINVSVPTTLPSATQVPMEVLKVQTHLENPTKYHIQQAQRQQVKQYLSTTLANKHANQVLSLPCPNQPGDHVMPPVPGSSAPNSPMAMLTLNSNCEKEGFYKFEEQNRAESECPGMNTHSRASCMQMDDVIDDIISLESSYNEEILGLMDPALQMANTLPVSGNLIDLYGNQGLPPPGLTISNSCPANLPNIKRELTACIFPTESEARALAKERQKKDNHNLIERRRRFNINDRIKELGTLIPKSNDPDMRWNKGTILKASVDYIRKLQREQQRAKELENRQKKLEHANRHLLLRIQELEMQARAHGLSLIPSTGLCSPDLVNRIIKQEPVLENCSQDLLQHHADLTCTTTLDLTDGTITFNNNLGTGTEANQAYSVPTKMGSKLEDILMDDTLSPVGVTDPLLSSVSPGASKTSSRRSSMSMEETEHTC
MITF inh conf – confirmation of human MITF inhibitors; AlphaScreen MITF homodimerization, biotin/His-MITF beads; inhibition, % at 2.6 µM; shares compounds with MITF inh; 16% of 4,700 active;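 active means inhibition above a cutoff derived from the DMSO control wells, cut at about 28% in these data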;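 further: inhibitors lower the bead chemiluminescence by keeping MITF from dimerizing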
AlphaScreen DR – AlphaScreen optical interference, dose response counter-screen | shares compounds with MITF inh | AlphaScreen optical interference counterscreen, cell-free | IC50, µM | 6% of 480 active | AID 1259373; call rule not given here
AlphaScreen intf2 – counter-screen: compounds optically interfering with AlphaScreen | inhibition, % at 2.6 µM | shares compounds with MITF inh | LysRS AlphaScreen counterscreen, signal interference, triplicate | AID 1259376 | 7.6% of 4,700 active;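 active means inhibition above a cutoff derived from the DMSO control wells, cut at about 30% in these data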
Each line names hits and unclear results; the compound was inactive in the other large screens (follow-up assays come after a bar, where shown).

COc1c(O)cc(O)cc1O	MITF inh 72 | MITF inh conf 60 | AlphaScreen DR inactive | AlphaScreen intf2 inactive
CN1CCN(c2ccc(-c3nc(NCc4cccc(C(F)(F)F)c4)c4ncn(C5CCCCC5)c4n3)cc2)CC1	none
O=C(OCCN1CCN(C2=NS(=O)(=O)c3ccccc32)CC1)c1cccc2ccccc12	none
COCCC(=O)NCC1Cc2c(F)ccc(-c3ccc(C(=O)C4CC4)cc3)c2O1 (stereo unspecified)	none
CCc1cc(OCCOCCN2CCN(CC)CC2)ccc1Cl	MITF inh 68 | MITF inh conf inactive | AlphaScreen intf2 inactive
COc1cc(C2C(C#N)=C(N)Oc3n[nH]c(-c4cccc([N+](=O)[O-])c4)c32)cc(OC)c1OC(C)=O (stereo unspecified)	none
O=C(Nc1ccc2c(c1)C(=O)OC2)c1ccncc1	none
O=[N+]([O-])c1ccccc1CN1CCCCCCC1	none
CSc1ccc(CN(C)CCc2ccccn2)cc1	MITF inh 68.2 | MITF inh conf inactive | AlphaScreen intf2 inactive
COC(=O)C(C(=O)OC)=C(/C=C/N(C)C)N(C)C	MITF inh 74 | MITF inh conf inactive | AlphaScreen intf2 inactive
CN(C)[C@@H]1C(=O)C(C(=O)NCN2CCCC2)=C(O)[C@@]2(O)C(=O)C3=C(O)c4c(O)cccc4[C@@](C)(O)[C@H]3C[C@@H]12	MITF inh 75 | MITF inh conf 81 | AlphaScreen DR inactive | AlphaScreen intf2 inactive
O=C(O)CCN(CCC(=O)O)c1ccc(O)cc1	MITF inh 68.9 | MITF inh conf 47.9 | AlphaScreen DR inactive | AlphaScreen intf2 inactive
CCn1cc(Br)c(C(=O)Nc2cccc(F)c2)n1	none
Cc1c(S(=O)(=O)N2CCN(c3cccc(C(F)(F)F)c3)CC2)c(=O)n(C)c(=O)n1C	none
O=C(Nc1cccc(-c2nc3ccccc3o2)c1)c1cc(=O)c2ccccc2o1	none
CCC(=O)N1CCN(c2ccc(Cl)cc2NC(=O)c2cc3ccccc3o2)CC1	none
O=C(c1ccncc1)N1CCN(CC2CC=CCC2)CC1 (stereo unspecified)	MITF inh 72.9 | MITF inh conf inactive | AlphaScreen intf2 inactive
CCCCOc1ccc(C(=O)Nc2nc(-c3ccc(OC)cc3OC)cs2)cc1	none
CCOC1(OCC)N=C(N)C2(C#N)C(c3cccc(C)c3)C12C#N (stereo unspecified)	MITF inh 56 | MITF inh conf inactive | AlphaScreen intf2 inactive
NC(=O)c1sc2nc3c(c(-c4ccco4)c2c1N)CC/C3=C\c1ccco1	MITF inh 117.1 | MITF inh conf 110.4 | AlphaScreen intf2 89.6
Cc1ccc(CN2CCN(C3CCCCCC3)CC2)cc1	MITF inh 69 | MITF inh conf inactive | AlphaScreen intf2 inactive
CCCC(Nc1ncnc2sccc12)c1ccccc1 (stereo unspecified)	none
Cc1n[nH]c(=O)nc1NNc1ccc(C(=O)O)cc1	MITF inh 56 | MITF inh conf 32 | AlphaScreen DR inactive | AlphaScreen intf2 inactive
Cc1ccc(NC(=O)CN(Cc2ccccc2)S(=O)(=O)c2ccc(Br)cc2)cc1C	MITF inh 58.8 | MITF inh conf inactive | AlphaScreen intf2 inactive
O=C1C(=O)N(CCBr)C(c2ccccc2)/C1=C(\O)c1ccccc1 (stereo unspecified)	MITF inh 59 | MITF inh conf inactive | AlphaScreen intf2 inactive
c1cc(-n2cnc3c(Nc4ccc5c(c4)OCO5)nc(NCCN4CCOCC4)nc32)cs1	TEAD-YAP block 44
COc1ccc(-c2cc(NCCCN3CCCC3=O)ncn2)cn1	none
O=C(C1CCNCC1)N1CCc2ccccc2C1	MITF inh 60 | MITF inh conf inactive | AlphaScreen intf2 inactive
COc1ccc(-n2nc3c(c2NC(=O)c2ccc4c(c2)OCO4)CSC3)cc1	MITF inh 89.2 | MITF inh conf inactive | AlphaScreen intf2 inactive
Cc1cc(OCCN2CCC(C)CC2)ccc1[N+](=O)[O-]	MITF inh 52 | MITF inh conf inactive | AlphaScreen intf2 inactive
COC(=O)C1=C(O)/C(=C\c2cc(C)n(-c3cc(Cl)ccc3C)c2C)N=C1C	none
CCC(=O)c1ccccc1OCCN1CCN(CC)CC1	MITF inh 68 | MITF inh conf inactive | AlphaScreen intf2 inactive
COc1cccc(CN2CCN(Cc3cccc(F)c3)CC2)c1OC	MITF inh 66.4 | MITF inh conf inactive | AlphaScreen intf2 inactive
Cc1ccc([N+](=O)[O-])c(OCCN2CCN(Cc3ccccc3)CC2)c1	MITF inh 63 | MITF inh conf inactive | AlphaScreen intf2 inactive
O=C(CCCn1c(=S)[nH]c2ccccc2c1=O)N1CCN(c2ccccn2)CC1	none
Cc1ccccc1C(=O)Nc1c2c(nn1-c1ccc([N+](=O)[O-])cc1)CSC2	MITF inh 61.2 | MITF inh conf inactive | AlphaScreen intf2 inactive
COc1cc(CN(C)CCc2ccccn2)cc(OC)c1OC	MITF inh 74 | MITF inh conf inactive | AlphaScreen intf2 inactive
CCOC(=O)COc1ccc(S(=O)(=O)Nc2ccc(OC)c(Cl)c2)cc1	none
COc1cc(-c2ccnc(N)n2)ccc1NC(=O)[C@H]1COc2ccccc2O1	FBW7 activator 2.5, MITF inh 65.6 | MITF inh conf 51.6 | AlphaScreen DR inactive | AlphaScreen intf2 inactive
COc1cc(-c2[nH]nc3c2C(c2cccc(Br)c2)C(C#N)=C(N)O3)cc(OC)c1OC (stereo unspecified)	none
CCOCC(=O)N1CCC(Cn2cnc3cc(C)c(C)cc32)CC1	MITF inh 66.3 | MITF inh conf inactive | AlphaScreen intf2 inactive
COC1(OC)N=C(N)C2(C#N)C(c3ccc4c(c3)OCO4)C12C#N (stereo unspecified)	none
CN1CCN(c2ccccc2NC(=O)c2ccc3ccccc3c2)CC1	none
COc1ccc(CN2CCN(Cc3cc(OC)c4c(c3)OCO4)CC2)c(OC)c1	none
COc1ccc(/C=C/c2nn3c(CCc4ccccc4)nnc3s2)cc1	none
Cc1cccc(C(C)(C)C)c1OCCOCCN1CCOCC1	none
COc1cc(OC)c(OC)cc1/C=N/NC(=O)CC1C(=O)NN=C1C (stereo unspecified)	MITF inh 66.4 | MITF inh conf inactive | AlphaScreen intf2 inactive
NNC(=O)C1CCCN(Cc2cccc(Oc3ccccc3)c2)C1 (stereo unspecified)	MITF inh 54 | MITF inh conf inactive | AlphaScreen intf2 inactive
Clc1ccc(CN2CCN(Cc3ccccn3)CC2)cc1	MITF inh 63 | MITF inh conf inactive | AlphaScreen intf2 inactive
CCN(CC(=O)Nc1c(Cl)ccc(C)c1Cl)CC(=O)NC(C)C	none
O=C(CSc1nc2c(c(=O)n1-c1ccc(F)cc1)SCC2)N1CCOCC1	none
COc1ccc(CN(C)CCc2ccccn2)cc1OCc1ccccc1	MITF inh 62 | MITF inh conf inactive | AlphaScreen intf2 inactive
Cc1nc(C)c(C(=O)Nc2cccc3ccccc23)s1	none
COc1ccc(OC)c(/C=C2\SC(=Nc3ccccc3)NC2=O)c1	none
CCC(c1nnnn1Cc1ccc(OC)cc1)N1CCN(c2ccc(F)cc2)CC1 (stereo unspecified)	none
